Whole data set: some 25,000 sequences, median “ln(normalized median fluorescence intensity)” near 6.7, cut for the highest 2% near 10. Shown is part of a subset that was picked to be rich in the highest values.
system: PfHDP1 homeodomain (GST-tagged); assay: gcPBM binding intensity (ln(normalized median fluorescence intensity)); higher = stronger DNA binding
Method in brief: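 Binding intensity is defined as the maximum Masliner-normalised natural-log median intensity across replicate spots for either probe orientation. It was measured on an Agilent 4 × 180k array of primer-extended double-stranded 36-bp intergenic genomic probes and negative controls, to which GST-tagged P. falciparum DNA-binding domains made in E. coli were applied for 1 h in 1× PBS with 1% milk, 0.2 mg/ml BSA, 0.5% salmon testes DNA and 0.03% Triton X-100. Detection was by Alexa488 anti-GST antibody and scanning at 488 nm.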

Sequence | gcPBM binding intensity (ln)
ATTATATTTATGTTGGTGCATTATACATGAAATTTA | 10.5
CAGTTAATGTTGGTACTTTATATAAAAATGATATGA [CACACA_negctrl_site1600] | 6.67
TATATATATATATATTGTACTAATTGTGCAAATGAG [XGTACX_site682] | 10.9
TATGATATCTATAATACACACATATACATAAGATCT [CACACA_site6652] | 6.6
CTATTTCAATTTAGTGCACACATTTTAATTTATAAG [CACACA_site2040] | 10.9
TATATCCACATTTTTAGTACTTAAAAATAAATAAAC [XGTACX_site3826] | 6.62
TTCATATATAATTGTACACACAAAAACGACATTGTG [CACACA_site2074] | 7.05
AAAAAAGATAATTATGCACACACACCCACCCACCCA [CACACA_site8825] | 9.38
AAAAACTTAATATTCACACATATATATATATATATA [CACACA_site5240] | 9.48
ATATATAAACTGAAGGGTACAATGAAAAAAGAACTT [XGTACX_site7219] | 6.81
AAAAAAAAAAAACACACACACACATACACATACATA [CACACA_site2858] | 6.83
TATATATGTATATGTGTGCACCTTATTTCTTTTATT [GTGCAC_site9513] | 9.55
TAGTTGCACATGTATACACACAAAAAATATTTTATG [CACACA_site475] | 10.4
TTATGATAACTTTGCACACACTTAGGAAAAGTTATG [CACACA_site6836] | 10.6
ATTTCTACTAAAAATACACACGATGATACAACGAAG [CACACA_site1755] | 6.85
AAATATTTATAAATTGCACACAAATAATAACATTAT [CACACA_site8737] | 10.2
TATACATACTCACCCACACACAAAAAAAAAAAAAAA [CACACA_site862] | 6.43
CGTAAATTTTTTAAAAGTACAAAAAGATACGAGAAA [XGTACX_site8722] | 6.46
ATTAAATGCAGTTCGGTGCATTAAGGTTATGATGAA [GTGCAC_site9883] | 10.7
TTTTATCACATTATTGCACACACATAAAGAAAAAAA [CACACA_site8922] | 9.63
ATGGACTTTTATAGTTGTACATACTATGAGAACTTT [XGTACX_site2800] | 7.08
ATAAATATGTAAAAAACATGCAAAAAATTAAAGACA [TGCATGCA_site912] | 7.22
AATAATACACAATTTTGTACGTATTTAAAATATATT [XGTACX_site45] | 6.74
TATATATTTCAATAATGTACATATAATATATATATT [XGTACX_site4124] | 6.6
TTTTTCTTTCTCTATTGTACACATGGAAACACATAA [XGTACX_site4601] | 7.56

Sequence | gcPBM binding intensity (ln)
ATATATTATATTATATGTACTTAAAAAAGTGCAAAG [XGTACX_site318] | 9.16
AGTAATAGTTTGTGCACACTCAAGTATATCATATAT [CACACA_site4034] | 11.2
ATTATATATAAACACACACACATGCATGCACATATA [CACACA_site4237] | 10.5
TATACAAACTATGATGCACACATATATATATGTATA [CACACA_site8327] | 8.97
AAAAAAAAAAAAAGGTGTACATGCAAAATAAATTCT [XGTACX_site4592] | 6.48
ATTTTTTTTTTTTTTTTTTTTTTTTTTTTTTTTTTT [CACACA_negctrl_site1364] | 7.45
AATTTAATATAATGCACACATAAAAAAAAAAAAAAA [CACACA_site123] | 10.5
ACAAAAAAATAAGGTGCACACAAAAAAAAAAAAAAA [CACACA_site8171] | 9.22
AATAATGAAGCTTATGCACACGTTCATTATTTATAT [CACACA_site5736] | 10.6
ATATAATATTAGTGCACACACAAAAATGTACTAAAC [CACACA_site632] | 10.4
AACTTTTTTATATGCACACATAAACAAGGATATATA [CACACA_site2874] | 10.3
ATATATATATATATTACACACATGTGCAATTAAAAT [CACACA_site1778] | 10.7
ATATTATATAAATACACACACACATGCATGCACATA [CACACA_site4236] | 10.3
ATCCCCATAAAAAATACACACAAATATTTATACATA [CACACA_site1001] | 6.79
GAAAAAAGGAAATAAAGAAAAAAAAAAATGAAATAT [XGTACX_negctrl_site318] | 6.22
GTCCTCATCCACTATGCACACAAAAAAGAAATACAC [CACACA_site9131] | 10.5
GAAAAGCATAGATGCACACATATATATATATATATA [CACACA_site2169] | 9.77
TGTTGTAAATTAAAGACATGCACGTGAGAAAATATA [TGCATGCA_site285] | 11
TATGTGTATAATAAAAGTACATATATTATTATATAA [XGTACX_site8556] | 6.35
TATGAATGCTTTTATGCACACGTACAAAAATATTAT [CACACA_site8851] | 9.99
AAATACATACATTAATGTACAAATAGAAACACTCTT [XGTACX_site1512] | 6.85
TACAAAATAAAAATAATTCTTTCAAAAAATAATAAA [XGTACX_negctrl_site368] | 5.86
AAAATTAAAAATAACACACACATATTTATATTTATA [CACACA_site7329] | 6.24
ATATATATATTTATATGTACATAATATAAAATTTCT [XGTACX_site3720] | 7.7
TAAAGGAAATAAAAAACATGCAAATATGAAATATAT [TGCATGCA_site745] | 6.74

Sequence | gcPBM binding intensity (ln)
AATTTATTTTTAAAAAGTACATACTTAAGAAAACGA [XGTACX_site3660] | 6.85
TTTATATTAGGTCTTGAACGATTTTCATCATTATTA [TGCATGCA_negctrl_site100] | 6.04
AAAAAAATGAAGAAATGTACAAATTTCATTAATTTT [XGTACX_site354] | 6.05
AATATATTGCACCATTGGACCTGAATAATTCTTCCA [CACACA_negctrl_site1071] | 11.4
TTAATTATATTATGCACACACAATTGGAAAAAAAAT [CACACA_site1958] | 10.2
CTCTTGTCATTTTGCACACACACATGTATAGGTTAT [CACACA_site3057] | 11.1
CACATATATATGTGTGCATGTTGTATTATATATTTA [TGCATGCA_site632] | 8.72
TATACTTGTAAATGCACACATAAGATGCGACTAATG [CACACA_site2118] | 9.37
AAAAATATATATATATATATATATATATTATTTTTT [TGCATGCA_negctrl_site378] | 7
ATTGAAAAACCGTTTAGTACATATCATCACGTTTGT [XGTACX_site1295] | 6.04
TACAATAAGGATAAGTGTACATATGTGCATACATAT [XGTACX_site7188] | 10.6
AAAATTAATGTTGGTTGTACAAAAATTAAATATGGT [XGTACX_site66] | 6.85
CCTATTTATATATACACACACATATATAAATAAATA [CACACA_site2991] | 6.95
AAAAATAAAATATATACATGCATATACATATTATAT [TGCATGCA_site668] | 6.31
ATACTGTATAGTCGCACACAAAAATATAAAATATTT [CACACA_site6004] | 6.65
AGGAACAATATATTTGCACACAAAAAATATATATTT [CACACA_site3316] | 10.4
AACAACAACTAATATGCACACATTTAAAAACAAAAT [CACACA_site2440] | 9.7
ACATAAGATGAAAAATGTACATTCAAAAAATGAAAT [XGTACX_site3227] | 6.52
TTCCTTTGTCCTAACTGTACTCAAATTTATTAGTGG [XGTACX_site226] | 7.04
TGTATATATTTGTGCACACCAAAGTTTGATTTTATT [CACACA_site1860] | 11.4
ACATAAATAAATTAATGTACATATATATTTGTATAT [XGTACX_site3160] | 6.32
GTTGTTATATAAAATTGTACATAAAAAACAAAATAT [XGTACX_site5313] | 6.8
TATATTTAGAATACAATCTTAAAGTTGAAATAAAAT [CACACA_negctrl_site1292] | 6.03
TATATATATTTTTATGCACACACAAAGAAAATTTTC [CACACA_site8931] | 10.1
TTCTAAAATTATATAGTGCAATTATATTAATTTTTC | 8.98

Sequence | gcPBM binding intensity (ln)
TATTAAACTGGACACACACACACACCCATATATAAA [CACACA_site4579] | 6.93
ATAAAAATATAAACATGTACATAAAAATCTATATAT [XGTACX_site405] | 6.72
CTTTTATTGCTCTATATGCACACCTTAATTCTTCAT [CACACA_site2195] | 10.5
ATTAAAAATTATATTTTATAAAAATTAAAAGAAATA [CACACA_negctrl_site65] | 6.47
TTGTTTTCACCAAATACACACAAGCATACACCCCAT [CACACA_site2717] | 7.34
ATGTGATAGAAGTACACACACATATGTATTTATAAT [CACACA_site5075] | 6.7
ATTTCTCTATCGTAATGTACATAAAAAAGAAAAACA [XGTACX_site6374] | 6.63
TAAATTATAAATTGCACACATATTTTTATATTTATA [CACACA_site2976] | 10.2
TTTAATAATTATTAAAGTACAAAATAAATATTGAAT [XGTACX_site7538] | 6.7
ATAAAAAAAAATATTTGTACACATATTTATATATTA [XGTACX_site8147] | 6.56
AATGTATTAAAATTACGTACATATGCACATTTTATA [XGTACX_site5046] | 8.53
CATACCCATAAACACACACACATATATACCTATATA [CACACA_site4745] | 6.87
TAATGTAAAATTTAGAGTACATAAAAAATTGGATGA [XGTACX_site7225] | 6.68
AGAATAAATATGCACACATGCATATATTTTTACACT [TGCATGCA_site893] | 10.3
AGTAAATAACACAAATATGAATGAAAAAAAAAATAT [GTGCAC_negctrl_site235] | 6.82
TATGTTCCTTTTTGTTGTACTGAAAAATTATGTTCA [XGTACX_site3981] | 6.61
TTTATATTTTATAAATTATTCATAAATATATTTGTA [TGCATGCA_negctrl_site175] | 6.34
ATACATTTATTGTATTGTACATAATATTATATATTC [XGTACX_site7115] | 6.55
ATATATATTAAAAATAGTACATATAATAAAAATCAT [XGTACX_site4265] | 6.57
AGCTCTTGTCATTTTGCACACACACCGGTATAGGTT [CACACA_site5654] | 10.4
AAAATTAGGTATATATGTACATATATAAATATATAT [XGTACX_site3555] | 6.8
ATATTTTCAGTTCTCCATTATGTTCCCATTATTTTT [CACACA_negctrl_site990] | 7.03
TTTTATGATAATTTTGCACACACTTAGGAAAAATTA [CACACA_site1556] | 10.4
CAAAAAAAGAAAGCTACACACATTTATGTGCTATAT [CACACA_site2777] | 6.72

From the supplement of paper PMC11417369
